Values joined by “and” are separate entries in the source; they are usually repeats but may differ in a detail not shown here. Identical values can stand only once. Results filed as inconclusive are left out. Active and inactive are the calls of the source. Unless noted, calls follow the shape of the dose curve; as a rule, active = well fitted curve in either direction with a large enough effect (not every such curve was filed as active); inconclusive = small, poorly fitted or top-dose-only effect, or another doubt; inactive = flat fitted curve, though single readings scatter.
Assays:
[1] = AP1 Signaling Pathway (AID 357); details: ME-180 AP-1-bla reporter, EGF-induced, beta-lactamase ratio, 5 h; at 7.69 µM (top of the series) unless noted;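 also: ME-180 reporter cells stimulated with EGF at its EC50 level; % is scaled to controls: 0 for no effect and ±100 for the full control effect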
Method in brief: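 Cells are seeded overnight, exposed to compound titrations and an EC50 level of EGF for 5 hours at 37 °C, then loaded with CCF4 dye for 2.5 hours. Beta-lactamase activity under the AP-1 element is read as a blue/green ratio.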

[2] = NFAT Signaling Pathway (AID 444); details: Jurkat NFAT-bla M1, carbachol, beta-lactamase ratio, 5 h; at 7.69 µM (top of the series) unless noted;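 also: carbachol stimulus at about its EC50 of 1 µM final; % is scaled to controls: 0 for no effect and ±100 for the full control effect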
Method in brief: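 Read-out: CCF4 FRET ratio (460 nm/530 nm) after 1 h RT dye loading, used for %activity and AC50 from titration series. Cells: Jurkat NFAT-β-lactamase/M1 line, treated with compound plus 1 uM carbachol for 5 h, 37 °C.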

[3] = Stat Signaling Pathway (AID 446); details: ME-180 (cervical carcinoma) SIE beta-lactamase reporter, IL-6 stimulated, 5 h;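 also: ME-180 cervical cancer cells given 40 pM IL-6 alongside compound; SIE-controlled beta-lactamase reporter measured as 460/530 nm FRET emission ratio; % is scaled to controls: 0 for no effect and ±100 for the full control effect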
Method in brief: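 Compound effects on IL-6-induced STAT reporter activity were measured in ME-180 cells. After overnight culture, cells were co-treated with 40 pM IL-6 for 5 hrs before beta-lactamase substrate loading at room temperature.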

[4] = biological target: Glucocorticoid receptor (Homo sapiens) (UniProt P04150); test: GR-GFP Redistribution (AID 450;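 active = compounds whose dose series gives a full or clear partial fitted curve of increased nuclear translocation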; also: potency is read from the fitted curve at half-maximal effect); details: U2OS GR-GFP nuclear translocation, laser cytometry, 2 h
Sequence of Glucocorticoid receptor (Homo sapiens) (P04150 whole entry, looked up, the tested form may be a part): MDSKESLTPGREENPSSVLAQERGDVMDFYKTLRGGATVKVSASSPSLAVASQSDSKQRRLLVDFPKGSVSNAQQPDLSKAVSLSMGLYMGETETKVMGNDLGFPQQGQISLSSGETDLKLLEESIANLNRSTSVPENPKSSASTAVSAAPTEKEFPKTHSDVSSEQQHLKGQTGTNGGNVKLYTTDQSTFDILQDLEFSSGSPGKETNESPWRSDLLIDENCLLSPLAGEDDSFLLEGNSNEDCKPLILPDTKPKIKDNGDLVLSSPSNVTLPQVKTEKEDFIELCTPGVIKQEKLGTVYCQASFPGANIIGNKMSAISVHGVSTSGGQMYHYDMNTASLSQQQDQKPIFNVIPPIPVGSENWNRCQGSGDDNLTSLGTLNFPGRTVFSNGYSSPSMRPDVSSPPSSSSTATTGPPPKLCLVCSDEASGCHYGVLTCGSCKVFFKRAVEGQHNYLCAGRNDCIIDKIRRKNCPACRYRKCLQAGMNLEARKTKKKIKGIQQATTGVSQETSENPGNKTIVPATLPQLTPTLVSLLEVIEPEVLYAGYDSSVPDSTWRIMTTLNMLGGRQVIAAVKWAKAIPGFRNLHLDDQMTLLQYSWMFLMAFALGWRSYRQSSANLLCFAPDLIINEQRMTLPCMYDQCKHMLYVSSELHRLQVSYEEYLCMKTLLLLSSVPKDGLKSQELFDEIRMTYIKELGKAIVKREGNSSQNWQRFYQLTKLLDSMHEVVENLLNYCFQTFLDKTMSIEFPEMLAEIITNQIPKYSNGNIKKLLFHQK

[5] = biological target: Glucocorticoid receptor (Homo sapiens) (UniProt P04150); test: GR-EFC Redistribution (AID 451; calls by dose curve; also: potency is read from the fitted curve at half-maximal effect); details: CHO-K1 GR-EFC translocation, beta-gal luminescence, 2 h
Method in brief: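 Translocation of GR-ED fusion to nuclear EA restores b-gal, read by luminescence after 1 h room-temperature detection. Engineered CHO-K1 biosensor cells, 1,000/well, exposed 2 h at 37 C to titrations up to 46 uM final.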

[6] = biological target: Mitogen-activated protein kinase 10 (Mus musculus) (UniProt Q61831); test: JNK3 AlphaScreen Assay (AID 530);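 also: kinase came from lysate of stimulated human HepG2 cells; signal reports phosphorylation of biotinylated GST-cJun 1-79 at Ser73 with 10 µM ATP; % is scaled to controls: 0 for no effect and ±100 for the full control effect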
Method in brief: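 qHTS titrations with 15 min compound pre-incubation before adding ATP (10 uM final). Read-out: AlphaScreen of Ser73-phosphorylated biotin-GST-cJun using HepG2 lysate JNK3 activated by IL-1β and TNFα.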

[7] = biological target: 3',5'-cyclic-AMP phosphodiesterase 4B (Homo sapiens) (UniProt Q07343); test: qHTS Assay for Inhibitors of PDE-IV (AID 607; active = well fitted activation curve with a large enough effect in the main read-out, with a control signal flat, not every such curve was filed as active; also: % of control where 0% means no effect)
Sequence of 3',5'-cyclic-AMP phosphodiesterase 4B (Homo sapiens) (Q07343 whole entry, looked up): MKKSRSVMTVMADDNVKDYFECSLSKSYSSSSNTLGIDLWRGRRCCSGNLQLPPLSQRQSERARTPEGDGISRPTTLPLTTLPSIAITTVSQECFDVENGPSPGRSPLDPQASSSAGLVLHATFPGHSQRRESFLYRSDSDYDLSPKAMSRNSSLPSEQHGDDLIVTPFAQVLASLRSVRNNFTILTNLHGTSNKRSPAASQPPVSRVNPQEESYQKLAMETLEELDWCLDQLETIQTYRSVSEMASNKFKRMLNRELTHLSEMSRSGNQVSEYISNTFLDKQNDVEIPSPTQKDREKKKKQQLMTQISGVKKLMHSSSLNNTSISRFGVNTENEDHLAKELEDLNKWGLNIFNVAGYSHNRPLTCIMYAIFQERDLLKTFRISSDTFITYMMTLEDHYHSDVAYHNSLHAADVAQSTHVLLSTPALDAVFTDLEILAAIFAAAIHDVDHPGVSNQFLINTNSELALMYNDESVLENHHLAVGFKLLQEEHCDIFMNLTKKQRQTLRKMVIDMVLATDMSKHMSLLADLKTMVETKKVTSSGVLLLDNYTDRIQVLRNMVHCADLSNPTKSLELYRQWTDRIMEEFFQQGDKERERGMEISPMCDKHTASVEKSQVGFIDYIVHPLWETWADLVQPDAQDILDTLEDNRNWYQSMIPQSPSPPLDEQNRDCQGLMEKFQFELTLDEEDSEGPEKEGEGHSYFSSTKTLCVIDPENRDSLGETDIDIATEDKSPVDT
Method in brief: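 ACTOne HEK293 cells carry a modified cAMP-gated CNG channel and express endogenous PDE4; plated 1000 cells/well, compounds up to 22.9 uM final. Membrane-potential dye fluorescence (ex 535/em 590) was read; parental cells received 10 uM forskolin + 100 uM RO 20-1724.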

[8] = qHTS Assay for Lipid Storage Modulators (AID 1519; calls by dose curve); details: Drosophila S3 cells, BODIPY lipid droplet/cell ratio, laser cytometry, cells loaded with oleic acid
Method in brief: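 Cells seeded at 5,000 per well were treated with compounds over a concentration series and loaded with oleic acid (400 uM, as added). Lipid droplet fluorescence (488 nm excitation, 500-530 nm channel) was read by laser-scanning cytometry and normalized to 20 uM Triacsin C.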

[9] = biological target: Luciferin 4-monooxygenase (Photinus pyralis) (UniProt P08659); test: Biochemical firefly luciferase enzyme assay for NPC (AID 624030; active = well fitted curve in the direction sought with a large enough effect; an effect the other way counts as inactive or inconclusive;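 also: purified P. pyralis luciferase at 10 nM with luciferin and ATP substrate; 0% = DMSO and -100% = full luciferase inhibition by PTC124 control; nearly all actives have a fitted effect of over 70% in size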)
Sequence of Luciferin 4-monooxygenase (Photinus pyralis) (P08659 whole entry, looked up): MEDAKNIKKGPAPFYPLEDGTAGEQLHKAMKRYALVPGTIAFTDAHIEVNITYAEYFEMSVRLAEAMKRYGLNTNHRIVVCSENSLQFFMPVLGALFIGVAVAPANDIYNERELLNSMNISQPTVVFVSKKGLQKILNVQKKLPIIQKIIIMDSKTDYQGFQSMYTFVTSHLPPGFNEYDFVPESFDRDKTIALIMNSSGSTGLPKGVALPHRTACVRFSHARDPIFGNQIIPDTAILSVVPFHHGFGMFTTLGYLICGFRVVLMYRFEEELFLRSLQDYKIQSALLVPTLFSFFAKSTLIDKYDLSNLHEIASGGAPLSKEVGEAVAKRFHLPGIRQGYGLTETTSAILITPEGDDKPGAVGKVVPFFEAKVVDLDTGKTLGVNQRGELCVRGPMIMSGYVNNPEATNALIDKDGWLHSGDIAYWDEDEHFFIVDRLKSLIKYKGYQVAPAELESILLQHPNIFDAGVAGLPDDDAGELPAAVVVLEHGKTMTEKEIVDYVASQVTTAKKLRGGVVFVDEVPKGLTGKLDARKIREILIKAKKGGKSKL
Method in brief: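 Direct inhibition of firefly luciferase enzyme (10 nM final, 50 mM Tris Acetate) assessed by luminescence within 5 minutes. Percent activity scaled between DMSO and PTC124 positive control, with concentration-effect curves classified by fit quality and response.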

[10] = qHTS profiling for inhibitors of Plasmodium falciparum proliferation (AID 504749; active = well fitted curve in the direction sought with a large enough effect; an effect the other way counts as inactive or inconclusive;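 also: 0% = DMSO vehicle and full inhibition = artemisinin control; nearly all actives have a fitted effect of over 60% in size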); details: P. falciparum in erythrocytes, SYBR Green DNA, 72 h, at 12.8 µM (top of the series)
Method in brief: (§1)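 SYBR Green fluorescence of parasite DNA, read after lysis and overnight dark incubation, measured growth over 72 h in erythrocyte culture at 0.3% parasitemia and 2.5% hematocrit. Data normalised to DMSO and 0.29 uM artemisinin, with plate-drift correction.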

CP238 = test: as above; details: P. falciparum in erythrocytes, SYBR Green DNA, 72 h; series mostly up to 12.8 µM
Method in brief: as §1

CP262 = test: as above; details: P. falciparum in erythrocytes, SYBR Green DNA, 72 h; series mostly up to 12.8 µM
Method in brief: as §1

CP325 = test: as above; details: P. falciparum in erythrocytes, SYBR Green DNA, 72 h; series mostly up to 12.8 µM
Method in brief: as §1

ECU = test: as above; details: P. falciparum in erythrocytes, SYBR Green DNA, 72 h; series mostly up to 12.8 µM
Method in brief: as §1

FAB9 = test: as above; details: P. falciparum in erythrocytes, SYBR Green DNA, 72 h; series mostly up to 12.8 µM
Method in brief: as §1

HB3 = test: as above; details: P. falciparum in erythrocytes, SYBR Green DNA, 72 h; series mostly up to 12.8 µM
Method in brief: as §1

JCK = test: as above; details: P. falciparum in erythrocytes, SYBR Green DNA, 72 h; series mostly up to 12.8 µM
Method in brief: as §1

[11] = biological target: Cytochrome P450 1A2 (Homo sapiens) (UniProt P05177); test: p450-cyp1a2 (AID 410; calls by dose curve; also: potency is read from the fitted curve at half-maximal effect;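 as to activity change, negative = inhibition: -100% = full effect of reference inhibitor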)
Sequence of Cytochrome P450 1A2 (Homo sapiens) (P05177 whole entry, looked up): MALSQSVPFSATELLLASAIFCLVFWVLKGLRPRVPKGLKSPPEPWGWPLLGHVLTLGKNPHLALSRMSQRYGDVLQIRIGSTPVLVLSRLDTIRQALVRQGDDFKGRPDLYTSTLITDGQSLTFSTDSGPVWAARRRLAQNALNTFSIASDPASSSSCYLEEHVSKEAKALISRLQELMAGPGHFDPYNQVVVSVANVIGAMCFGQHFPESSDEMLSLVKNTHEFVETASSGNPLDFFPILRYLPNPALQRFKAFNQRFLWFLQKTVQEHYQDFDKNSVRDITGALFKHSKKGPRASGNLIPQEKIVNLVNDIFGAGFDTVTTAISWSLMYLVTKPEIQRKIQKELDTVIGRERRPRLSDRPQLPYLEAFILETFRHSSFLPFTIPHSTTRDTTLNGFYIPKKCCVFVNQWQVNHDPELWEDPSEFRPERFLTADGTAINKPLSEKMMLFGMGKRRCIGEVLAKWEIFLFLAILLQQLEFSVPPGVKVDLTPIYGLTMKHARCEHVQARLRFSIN
Method in brief: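 O-Demethylation of luciferin 6' methyl ether by human CYP1A2 is monitored as luciferase luminescence. Substrate sits at Km (100uM); enzyme is 20nM. Values are scaled to 57 uM furafylline as maximal inhibition.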

[12] = biological target: Cytochrome P450 3A4 (Homo sapiens) (UniProt P08684); test: qHTS Assay for Activators of Cytochrome P450 3A4 (AID 885; active = well fitted curve in the direction sought with a large enough effect; an effect the other way counts as inactive or inconclusive; also: nearly all actives have a fitted effect of over 65% in size)
Sequence of Cytochrome P450 3A4 (Homo sapiens) (P08684 whole entry, looked up): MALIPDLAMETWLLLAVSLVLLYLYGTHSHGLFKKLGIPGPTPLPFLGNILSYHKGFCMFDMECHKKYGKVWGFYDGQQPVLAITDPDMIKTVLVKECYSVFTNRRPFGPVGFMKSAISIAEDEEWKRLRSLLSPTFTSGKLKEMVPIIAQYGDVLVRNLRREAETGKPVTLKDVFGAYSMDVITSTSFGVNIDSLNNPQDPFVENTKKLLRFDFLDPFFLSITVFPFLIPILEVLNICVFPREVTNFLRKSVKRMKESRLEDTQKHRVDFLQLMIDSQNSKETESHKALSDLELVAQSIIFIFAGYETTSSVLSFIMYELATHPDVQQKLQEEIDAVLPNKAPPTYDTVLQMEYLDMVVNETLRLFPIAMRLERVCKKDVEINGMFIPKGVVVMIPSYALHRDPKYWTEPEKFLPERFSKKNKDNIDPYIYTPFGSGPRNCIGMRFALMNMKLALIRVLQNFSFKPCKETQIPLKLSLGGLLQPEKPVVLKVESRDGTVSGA
Method in brief: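 CYP3A4 activity: Luciferin-PPXE O-dealkylation, 25uM substrate, 200mM KPO4, RT throughout. Read-out is luciferase luminescence; higher values reflect activation.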

[13] = biological target: Ubiquitin carboxyl-terminal hydrolase 1 (Homo sapiens) (UniProt O94782); test: Inhibitors of USP1/UAF1: Pilot qHTS (AID 504865; active = well fitted curve in the direction sought with a large enough effect; an effect the other way counts as inactive or inconclusive;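 also: rhodamine fluorescence freed from ubiquitin-rhodamine substrate followed over time; top concentration of the series differs between compounds; % is scaled to controls: 0 for no effect and ±100 for the full control effect; nearly all actives have a fitted effect of over 35% in size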)
Sequence of Ubiquitin carboxyl-terminal hydrolase 1 (Homo sapiens) (O94782 whole entry, looked up): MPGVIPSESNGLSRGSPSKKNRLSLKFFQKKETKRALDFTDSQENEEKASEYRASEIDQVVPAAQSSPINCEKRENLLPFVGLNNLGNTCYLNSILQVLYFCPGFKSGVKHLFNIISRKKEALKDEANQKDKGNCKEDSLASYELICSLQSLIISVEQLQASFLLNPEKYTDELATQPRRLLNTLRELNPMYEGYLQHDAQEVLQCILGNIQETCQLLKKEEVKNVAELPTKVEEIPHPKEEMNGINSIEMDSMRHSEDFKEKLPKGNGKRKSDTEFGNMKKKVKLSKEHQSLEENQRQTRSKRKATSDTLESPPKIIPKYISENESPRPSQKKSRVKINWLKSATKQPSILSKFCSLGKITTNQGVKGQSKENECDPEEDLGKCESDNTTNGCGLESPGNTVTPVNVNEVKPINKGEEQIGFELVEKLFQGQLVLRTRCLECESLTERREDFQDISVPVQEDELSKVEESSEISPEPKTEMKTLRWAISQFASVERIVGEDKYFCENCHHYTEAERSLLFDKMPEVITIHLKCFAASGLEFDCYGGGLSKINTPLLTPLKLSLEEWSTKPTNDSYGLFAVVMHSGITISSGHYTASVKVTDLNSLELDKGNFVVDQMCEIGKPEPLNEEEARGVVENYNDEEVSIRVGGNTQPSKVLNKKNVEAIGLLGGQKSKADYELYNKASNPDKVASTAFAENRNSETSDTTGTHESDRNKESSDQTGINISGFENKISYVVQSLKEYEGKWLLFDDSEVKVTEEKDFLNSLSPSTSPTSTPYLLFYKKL
Method in brief: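 Enzyme-free wells gave the negative control, while test wells held 1nM USP1/UAF1 preincubated with compound for 15 min at room temperature. Ub-Rho at 150nM final started the reaction, and fluorescence at 480/540 nm was recorded kinetically.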

[14] = at 7.69 µM (top of the series) unless noted
[15] = measured here: cell count channel max response
[16] = measured here: lipid channel max response

CC(C)(O/N=C(\C(=O)N[C@@H]1C(=O)N2C(C(=O)[O-])=C(C[n+]3ccccc3)CS[C@@H]12)c1csc(N)n1)C(=O)O
inactive: activity change, negative = inhibition [1] 8.59% [at 17.2 µM] | activity change, negative = inhibition [2] 7.85% [at 17.2 µM] | activity, negative = inhibition [3, 14] 7.45% [at 17.2 µM] | Potency [4] > 20.6 µM | Potency [5] > 20.6 µM | Potency [6] | Potency [7] | activity change, negative = inhibition ([8]; at 25.7 µM (top of the series)) 0.159% | outcome [9] | activity, negative = inhibition ([10]; parasite line A) 2.04% | activity, negative = inhibition ([10]; parasite line B) -2.21% | Potency (CP238) | Potency (CP262) | Potency (CP325) | Potency (ECU) | Potency (FAB9) | Potency (HB3) | Potency (JCK)
-1.74%: max response [8, 15]
-1.95%: max response [8, 16]

Cc1ccccc1[C@@H](OCCN(C)C)c1ccccc1
1.49%: max response [8, 16]
inactive: activity change, negative = inhibition [1] 26.9% [at 17.2 µM] | Potency [11] | activity, negative = inhibition ([3]; at 17.2 µM (top of the series)) 5.39% | activity, negative = inhibition ([3]; at 38 µM (top of the series)) 20.8% | Potency [4] > 46 µM and > 20.6 µM | Potency [5] > 46 µM and > 20.6 µM | Potency [6] | Potency [7] | Potency [12] | activity change, negative = inhibition ([8]; at 25.7 µM (top of the series)) -1.18%
0.329%: max response [8, 15]

C1CCN2C[C@H]3C[C@H](CN4CCCCC34)C2C1 (some centres not stated)
19.7% and 18.8%: max response [8, 16]
inactive: activity change, negative = inhibition ([8]; at 57.5 µM (top of the series)) 2.4% and 4.93% | Potency [13]
17.1% and 11%: max response [8, 15]

CS(=O)(=O)Nc1cccc(-c2ccc3ncnc(NCc4cccnc4)c3c2)c1
inactive: activity, negative = inhibition [3, 14] -6% | Potency [4] > 46 µM | Potency [6] | Potency [7] | Potency [12] | activity change, negative = inhibition ([8]; at 57.5 µM (top of the series)) 10.4% | Potency [13]
active: Potency [11] 316 nM
13.1%: max response [8, 16]
2.04%: max response [8, 15]

C[C@H]1NC(=O)NC1=O
-2.21%: max response [8, 15]
-1.48%: max response [8, 16]
inactive: activity change, negative = inhibition [1] 18% [at 17.2 µM] and -9.42% [at 17.2 µM] | Potency [11] | activity change, negative = inhibition [2] -10.2% [at 17.2 µM] and -1.97% [at 17.2 µM] | activity, negative = inhibition [3, 14] -29.7% [at 17.2 µM] and -2.24% [at 17.2 µM] | Potency [4] > 20.6 µM | Potency [5] > 20.6 µM | Potency [6] | Potency [7] | activity change, negative = inhibition ([8]; at 25.7 µM (top of the series)) -0.728% | Potency [13]

CCCN1C[C@H](CSC)C[C@H]2c3cccc4[nH]cc(c34)C[C@@H]21
active: Potency [11] 3.16 µM and 1.58 µM
-9.01%: max response [8, 15]
inactive: activity change, negative = inhibition [1] -5.45% [at 17.2 µM] | activity, negative = inhibition [3, 14] 6.37% [at 17.2 µM] | Potency [4] > 20.6 µM and > 46 µM | Potency [5] > 20.6 µM and > 46 µM | Potency [6] | activity change, negative = inhibition ([8]; at 25.7 µM (top of the series)) -0.938%
-9.12%: max response [8, 16]

Source: PubChem BioAssay (NCATS)
